Results from PubChem BioAssay (NCI).
The panel holds about 79,000 compounds, 15% with a hit somewhere; the sample as a whole holds those more often. Active and inactive are the calls of the source. No stated cut-off is given here; in the data, active means growth inhibition above about 70%; inactive means the rest.

Legend:
[1] = NCI Yeast Anticancer Drug Screen. Data for the rad52 strain (AID 147);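 further: 0% = growth of vehicle-treated control cultures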; settings: S. cerevisiae rad52 mutant growth inhibition, active compounds read high
How it was run: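 DNA repair-defective yeast; compound exposure; growth scored against vehicle controls.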

[2] = NCI Yeast Anticancer Drug Screen. Data for the wt1 strain (AID 149);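 further: 0% = growth of vehicle-treated wt1 cultures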; settings: S. cerevisiae wt1 strain (SPY 50644) growth inhibition, active compounds read high
How it was run: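 Readout: yeast growth inhibition, normalised to vehicle controls, in the wt1 strain exposed to test compounds.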

[3] = NCI Yeast Anticancer Drug Screen. Data for the mgt1 strain (AID 153); settings: S. cerevisiae mgt1 mutant growth inhibition, active compounds read high
How it was run: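 Growth inhibition relative to vehicle controls was scored for the mgt1 yeast strain after compound exposure.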

[4] = NCI Yeast Anticancer Drug Screen. Data for the rad50 strain (AID 155);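 further: 0% = growth of vehicle-only cultures of the same strain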; settings: S. cerevisiae rad50 strain growth inhibition, active compounds read high
How it was run: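 Compounds were tested on a yeast strain with an engineered DNA damage repair alteration; the reported value is growth inhibition normalised to vehicle treatment.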

[5] = NCI Yeast Anticancer Drug Screen. Data for the mec2-1 strain (AID 157); settings: S. cerevisiae mec2-1 strain, active compounds read high
How it was run: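 Growth inhibition is read against vehicle-treated controls after compound exposure of the mec2-1 yeast strain, which is defective in DNA damage repair or cell cycle control.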

[6] = NCI Yeast Anticancer Drug Screen. Data for the rad14 strain (AID 159);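 further: 0% = growth of vehicle-treated control cultures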; settings: S. cerevisiae rad14 strain growth inhibition, active compounds read high
How it was run: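 Compound-treated yeast with a defined DNA-repair lesion; growth inhibition normalised to vehicle-treated cultures.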

[7] = NCI Yeast Anticancer Drug Screen. Data for the sgs1 mgt1 strain (AID 161);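 further: 0% = growth of cultures given vehicle only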; settings: S. cerevisiae sgs1 mgt1 strain, active compounds read high
How it was run: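 Yeast cells carrying a defined DNA-repair defect were exposed to test compounds. Growth inhibition was measured relative to vehicle-treated controls.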

[8] = NCI Yeast Anticancer Drug Screen. Data for the CLN2oe strain (AID 163);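 further: 0% = growth of vehicle-only control cultures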; settings: S. cerevisiae CLN2oe strain, active compounds read high
How it was run: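 Compound-treated yeast; growth vs vehicle ctrl = % inhibition. Genetically altered strain (cell-cycle control).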

[9] = NCI Yeast Anticancer Drug Screen. Data for the cln2 rad14 strain (AID 165);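 further: 0% = growth equal to vehicle treated cultures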; settings: S. cerevisiae cln2 rad14 strain, active compounds read high
How it was run: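 Growth inhibition, relative to vehicle-treated controls, is the read-out. The test organism is a yeast strain with defined genetic alterations, cln2 rad14.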

[10] = NCI Yeast Anticancer Drug Screen. Data for the bub3 strain (AID 167); settings: S. cerevisiae bub3 mutant strain, active compounds read high
How it was run: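 Growth of a checkpoint-deficient yeast mutant is measured after compound exposure. Values represent inhibition relative to vehicle.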

[11] = NCI Yeast Anticancer Drug Screen. Data for the mlh1 strain (AID 171);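 further: 0% = growth of vehicle-treated control cultures of the same strain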; settings: S. cerevisiae mlh1 strain growth inhibition, active compounds read high
How it was run: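 Compounds are applied to a genetically altered yeast strain, and its growth is compared with that of vehicle-treated cultures to give percent inhibition.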

[12] = NCI Yeast Anticancer Drug Screen. Data for the sgs1 strain (AID 173);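 further: 0% = growth of vehicle-only control cultures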; settings: S. cerevisiae sgs1 mutant, active compounds read high
How it was run: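 Compounds applied to genetically altered yeast; growth compared with vehicle-treated cultures to give % inhibition.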

[13] = NCI Yeast Anticancer Drug Screen. Data for the mlh1 rad18 strain (AID 175); settings: S. cerevisiae mlh1 rad18 strain growth inhibition, active compounds read high
How it was run: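 Cells of a genetically altered yeast strain, deficient in DNA damage repair, were treated with compound. Their growth was then compared with that of vehicle-treated cultures to give inhibition.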

[14] = NCI Yeast Anticancer Drug Screen. Data for the rad18 strain (AID 177); settings: S. cerevisiae rad18 mutant growth inhibition, active compounds read high
How it was run: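 Compounds are applied to a repair-deficient yeast strain, and growth is compared with that of vehicle-treated cultures to give percent inhibition.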

[15] = NCI Yeast Anticancer Drug Screen. Data for the rad50EPP+ strain (AID 151);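 further: 0% = growth of vehicle-treated control cultures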; settings: S. cerevisiae rad50 mutant strain, active compounds read high
How it was run: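 rad50EPP+ yeast treated with test compounds. Readout: growth vs vehicle control.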

[16] = NCI Yeast Anticancer Drug Screen. Data for the wt2 strain (AID 169);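 further: 0% = growth of vehicle-treated yeast cultures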; settings: S. cerevisiae wt2 strain growth inhibition, active compounds read high
How it was run: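 Compound exposure of yeast; growth compared with vehicle controls; inhibition reported.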

[17] = at 5.0 µM (retest, dose inferred, filed as 0.5)
[18] = at 50.0 µM (retest, dose inferred, filed as 5.0)

Measured: growth inhibition

O=C1CSC(c2cccc(Cl)c2)N1c1ccc(-c2ccc(-n3c(-c4ccccc4)nc4ccccc4c3=O)cc2)cc1 (stereo unspecified)
inactive: [1]; at 1.2 µM 1% | [1]; at 3.7 µM 5% | [1]; at 11.0 µM 8% | [1]; at 33.0 µM 7% | [1]; at 100.0 µM 18% | [2]; at 1.2 µM 1% | [2]; at 3.7 µM 1% | [2]; at 11.0 µM -1% | [2]; at 33.0 µM -4% | [2]; at 100.0 µM -3% | [3]; at 1.2 µM 1% | [3]; at 3.7 µM 2% | [3]; at 11.0 µM 3% | [3]; at 33.0 µM 25% | [3]; at 100.0 µM 60% | [4]; at 1.2 µM 2% | [4]; at 3.7 µM 6% | [4]; [17] -2% | [4]; at 11.0 µM 7% | [4]; at 33.0 µM 15% | [4]; [18] 61% | [4]; at 50.0 µM 66.8% | [4]; at 100.0 µM 22% | [5]; at 1.2 µM 3% | [5]; at 3.7 µM 4% | [5]; [17] -9% | [5]; at 11.0 µM 6% | [5]; at 33.0 µM 9% | [5]; [18] -26% | [5]; at 50.0 µM 68.5% | [5]; at 100.0 µM 16% | [6]; at 1.2 µM 7% | [6]; at 3.7 µM 9% | [6]; at 11.0 µM 15% | [6]; at 33.0 µM 32% | [6]; at 100.0 µM 47% | [7]; [17] 8% | [7]; at 50.0 µM 43.2% | [8]; at 1.2 µM 13% | [8]; at 3.7 µM 11% | [8]; at 11.0 µM 15% | [8]; at 33.0 µM 15% | [8]; at 100.0 µM 11% | [9]; [17] 31% | [9]; [18] 46% | [9]; at 50.0 µM 41.6% | [10]; at 1.2 µM 5% | [10]; at 3.7 µM 4% | [10]; [17] 10% | [10]; at 11.0 µM 6% | [10]; at 33.0 µM 8% | [10]; at 100.0 µM 29% | [11]; at 1.2 µM 1% | [11]; at 3.7 µM 5% | [11]; at 11.0 µM 7% | [11]; at 33.0 µM 24% | [11]; at 100.0 µM 42% | [12]; at 1.2 µM 0% | [12]; at 3.7 µM 2% | [12]; at 11.0 µM 10% | [12]; at 33.0 µM 39% | [12]; at 100.0 µM 57% | [13]; [17] 5% | [14]; at 1.2 µM 0% | [14]; at 3.7 µM 3% | [14]; at 11.0 µM 14% | [14]; at 33.0 µM 22% | [14]; at 100.0 µM 31%
active: [7]; [18] 83% | [10]; [18] 85% | [10]; at 50.0 µM 86.8% | [13]; [18] 85% | [13]; at 50.0 µM 85.1%

COC(=O)C1(C)CCc2c(ccc3ccccc23)C1=O (stereo unspecified)
inactive: [1]; at 1.2 µM -1% | [1]; at 3.7 µM 4% | [1]; at 11.0 µM 12% | [1]; at 33.0 µM 4% | [1]; at 100.0 µM 44% | [15]; at 1.2 µM -1% | [15]; at 3.7 µM 13% | [15]; at 11.0 µM 28% | [15]; at 33.0 µM 23% | [15]; at 100.0 µM 49% | [3]; at 1.2 µM -1% | [3]; at 3.7 µM 0% | [3]; at 11.0 µM -1% | [3]; at 33.0 µM -2% | [3]; at 100.0 µM 30% | [4]; at 1.2 µM -1% | [4]; at 3.7 µM 6% | [4]; [17] -13% | [4]; at 11.0 µM 13% | [4]; at 33.0 µM -87% | [4]; [18] 29% | [4]; at 50.0 µM 39.9% | [4]; at 100.0 µM 42% | [5]; at 1.2 µM 1% | [5]; at 3.7 µM -1% | [5]; [17] -14% | [5]; at 11.0 µM -2% | [5]; at 33.0 µM 0% | [5]; [18] -17% | [5]; at 50.0 µM 27.1% | [5]; at 100.0 µM 13% | [6]; at 1.2 µM -1% | [6]; at 3.7 µM 4% | [6]; at 11.0 µM 12% | [6]; at 33.0 µM 14% | [6]; at 100.0 µM 19% | [7]; [17] -5% | [7]; [18] 47% | [7]; at 50.0 µM 64.3% | [8]; at 1.2 µM -4% | [8]; at 3.7 µM 4% | [8]; at 11.0 µM 6% | [8]; at 33.0 µM 11% | [8]; at 100.0 µM 15% | [9]; [17] -10% | [9]; [18] 12% | [9]; at 50.0 µM 1.75% | [10]; at 1.2 µM 37% | [10]; at 3.7 µM 49% | [10]; [17] 40% | [10]; at 11.0 µM 57% | [10]; at 33.0 µM 65% | [16]; at 1.2 µM -5% | [16]; at 3.7 µM -2% | [16]; at 11.0 µM 9% | [16]; at 33.0 µM -5% | [11]; at 1.2 µM -2% | [11]; at 3.7 µM 2% | [11]; at 11.0 µM 7% | [11]; at 33.0 µM 5% | [11]; at 100.0 µM 32% | [12]; at 1.2 µM -14% | [12]; at 3.7 µM 3% | [12]; at 11.0 µM 16% | [12]; at 33.0 µM 34% | [12]; at 100.0 µM 67% | [13]; [17] -11% | [13]; [18] 57% | [13]; at 50.0 µM 26.5% | [14]; at 1.2 µM -5% | [14]; at 3.7 µM 6% | [14]; at 11.0 µM 10% | [14]; at 33.0 µM 7% | [14]; at 100.0 µM 53%
active: [10]; [18] 78% | [10]; at 50.0 µM 81% | [10]; at 100.0 µM 75% | [16]; at 100.0 µM 80%
